High-throughput results: PubChem BioAssay, National Center for Advancing Translational Sciences (NCATS)
TRHR PAM: allosteric enhancers of human TRH receptor; enhancement, % at 2 µM; TRHR cells, fluo-8 calcium fluorescence, EC20 TRH enhancement; 360,000 tested, 0.66% active; in the data active = enhancement above about 30%; note: 0% is about no effect
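TRHR-expressing cells loaded with fluo-8 calcium dye were read kinetically (ex 480/em 530) during compound addition, then stimulated with an EC20 of TRH (10 nM final). Enhancement of the Gq-mediated intracellular calcium response was scored.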
TRHR ag: TRH receptor (human) agonism; P34981; TRHR cells, calcium flux fluo-8, FDSS agonist mode; activation, % at 2 µM; 360,000 tested, 0.18% active; note: 0% is about no effect
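TRHR-expressing cells, plated overnight in medium with 10% serum, were loaded with fluo-8 calcium dye at room temperature. After a 10 s baseline, library compound was pin-added and calcium release was recorded kinetically (ex 480/em 530) as agonist response.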
D1 potentiator: enhances dopamine response at the human D1 receptor | 360,000 tested, 0.036% active | AID 504651 | potentiation, % at 10 µM | P21728 | HEK293 TREx D1 cells, calcium flux, dopamine EC20 potentiation; in the data active = potentiation above about 30%; note: 0% is about no effect
Target sequence (P21728 whole entry, looked up): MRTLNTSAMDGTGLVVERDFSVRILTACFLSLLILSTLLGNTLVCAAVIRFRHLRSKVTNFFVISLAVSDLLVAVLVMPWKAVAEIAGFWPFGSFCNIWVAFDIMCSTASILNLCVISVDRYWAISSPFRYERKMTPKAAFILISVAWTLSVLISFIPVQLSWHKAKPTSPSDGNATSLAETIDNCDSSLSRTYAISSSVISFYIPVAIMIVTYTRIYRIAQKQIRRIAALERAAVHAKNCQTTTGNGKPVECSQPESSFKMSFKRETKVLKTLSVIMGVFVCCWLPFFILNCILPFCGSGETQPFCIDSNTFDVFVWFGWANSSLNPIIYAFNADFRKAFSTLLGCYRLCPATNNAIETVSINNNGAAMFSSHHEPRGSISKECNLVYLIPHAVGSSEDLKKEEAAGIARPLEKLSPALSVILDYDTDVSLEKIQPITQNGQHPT
D1 antag: antagonists of human D1 dopamine receptor; P21728; HEK293 TREx D1 cells, calcium flux, dopamine EC80; hits give low values; activity change, negative = inhibition, % at 10 µM; 360,000 tested, 3.2% active; in the data active = activity change below about -30%; note: % is set by controls: 0 for no effect and ±100 for the full control effect
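Using tetracycline-induced force-coupled D1 Hek293 cells and a calcium dye, signals were followed for 180 s after compound, then for 180 s after EC80 dopamine, to detect inhibitors.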
D1 agonist: agonists of human D1 dopamine receptor; 360,000 tested, 1% active; HEK293 T-REx D1 cells, calcium flux, agonist mode; AID 504660; P21728; activation, % at 2 µM; note: 0% is about no effect
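Inducible HEK293 T-REx D1 cells, force-coupled to calcium signalling, were plated at 4000 cells/well with tetracycline and held overnight at 30 C. After no-wash calcium dye loading, compound-evoked calcium rise over 180 s flagged agonists.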
LDHA inh: blocks human lactate dehydrogenase A; purified LDHA, NADH/diaphorase-resazurin fluorescence; hits give low values; activity change, % (values are at about 110 or 230 µM); 480,000 tested, 0.15% active; AID 1347041; in the data active = activity change below about -30%;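 note: plate controls were DMSO wells for no effect and wells without enzyme for full effect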
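Resorufin fluorescence (ex540/em590), read at 0 and 20 min after diaphorase/resazurin addition, reports the NADH left after a 5 min room-temperature reaction of 2 nM human LDH5 with 0.06 mM NADH and 0.2 mM pyruvate.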
* = called active by the depositor; nt = no result shown. Shown are actives, neighbours in structure and some others; about 3.6% of the full set was active somewhere. Cut-off read from the data, not from the text of the source, unless noted: active = activation above about 30%; inactive = the rest.

SMILES	TRHR PAM	TRHR ag	D1 potentiator	D1 antag	D1 agonist	LDHA inh
CCOC(=O)C(C)Oc1ccc2c(=O)c(Oc3ccc(CC)cc3)c(C(F)(F)F)oc2c1 (stereo not given)	nt	nt	nt	nt	nt	3
CC(=O)c1ccc(NC(=O)CSc2nnc3c(n2)[nH]c2ccccc23)cc1	-8	0	-9	-37*	3	-9
CC1CC(C)CN(CCCSc2ccccc2)C1 (stereo not given)	32*	0	-4	-7	10	-15
Cc1ccc(CN2CCC(CNC(=O)c3cc4ccc5cccnc5c4[nH]3)CC2)cc1	-5	3	-4	8	40*	2
O=C(NCc1ccccc1CN1CCCC1)c1ccc(Cl)c(S(=O)(=O)N2CCCC2)c1	-2	0	-8	-51*	12	-3
CC(=O)Nc1cccc(NC(=O)CCn2c(=O)sc3ccccc32)c1	5	0	-4	-90*	3	-5
N#CC1(NC(=O)CSc2nc(-c3ccccc3)cs2)CCCCC1	nt	nt	nt	nt	nt	-8
Oc1ccc2nnc3c(Br)cnn3c2c1	-6	52*	-2	1	171*	-6
Cc1ccc(S(=O)(=O)c2nc(S(=O)(=O)c3ccccc3)sc2NCCCOC(C)C)cc1	1	2	-1	4	4	-1
CCn1c2ccccc2c2n[nH]c(=S)nc21	-6	0	-3	1	1	-8
O=C(Nc1ccc(F)cc1)c1cc(S(=O)(=O)N2CCOCC2)cs1	2	-1	0	-61*	2	-5
CCN(CC)CCNC(=O)c1ccc(NC(=O)c2ccccc2-c2ccc(C(F)(F)F)cc2)cc1	-2	0	-3	-19	70*	-7
Cc1oc(-c2cccs2)nc1CC(=O)N1CCC(NC(=O)c2ccccc2)CC1	nt	nt	nt	nt	nt	-3
CC(C)Oc1ccc(C(=O)Nc2ccc(S(=O)(=O)N3CCN(C)CC3)cc2)cc1	0	2	-21	-53*	4	0
COCCNC(=O)C(c1ccc(C)o1)N(Cc1ccc(OC)cc1)C(=O)Cn1nnc2ccccc21 (stereo not given)	-1	0	-9	-11	56*	-2
COc1ccc(OCC(O)CN2C(=O)c3ccccc3C2=O)cc1 (stereo not given)	-1	-1	3	0	1	-7
CCOC(=O)N1CCc2c(sc3c2c(=O)n(-c2ccc(F)cc2)c(=O)n3CC(=O)c2ccccc2)C1	2	0	0	24	-2	-2
CC(=O)c1ccc(OC2OCCOC2Oc2ccc(C(C)=O)cc2)cc1 (stereo not given)	-1	0	-9	-39*	7	-3
O=C(NCc1ccccc1Cl)c1nnc(CS(=O)(=O)c2ccccc2)o1	31*	0	-10	-3	9	-5
COc1cnc(-c2ccccc2)nc1OC	3	-1	12	0	1	-3
Cc1ccccc1OCC(O)CN(CCO)Cc1ccccc1 (stereo not given)	-8	0	-1	-47*	1	-4
CC(Oc1ccccc1Cl)C(=O)Nc1cc(-c2ccc(F)c(F)c2)no1 (stereo not given)	nt	nt	nt	nt	nt	-1
Cc1cc(NS(=O)(=O)c2ccccc2)c(C)c(Cl)c1O	-6	5	-4	-23	44*	9
CCOc1ccccc1NS(=O)(=O)c1c(C(=O)OC)sc2ccccc12	nt	nt	nt	nt	nt	9
N#Cc1c(NC(=O)C2CCCO2)sc2c1CCCCCC2 (stereo not given)	0	1	3	-32*	6	3
SMILES	TRHR PAM	TRHR ag	D1 potentiator	D1 antag	D1 agonist	LDHA inh
O=C(N/N=C/C=C/c1ccccc1[N+](=O)[O-])c1cccs1	-5	-1	-4	-4	0	-7
COc1ccc(NC(=O)Cn2nnc(C(=O)NCc3ccc4c(c3)OCO4)c2N)cc1	-6	0	-6	-15	1	-18
O=C1CCc2ccc(OCCCCN3CCN(c4cccc(Cl)c4Cl)CC3)cc2N1	-2	0	nt	-44*	nt	-3
CCOC(=O)N1CCC(NC(=O)c2cc3c(OC)cccc3[nH]2)CC1	nt	nt	nt	nt	nt	9
CN1/C(=C\C=C2/SC(=S)N(CC(=O)O)C2=O)C(C)(C)c2ccccc21	-21	112*	-10	-26	182*	15
COc1ccc(S(=O)(=O)N2CCN(Cc3ccc(C(F)(F)F)cc3)CC2)cc1OC	nt	nt	nt	nt	nt	-7
O=C(Nc1cccc(Cl)c1)N(CCN1CCOCC1)Cc1cccc(Cl)c1	-1	0	-13	-38*	48*	-2
O=C(NCCS(=O)(=O)c1ccc(Br)cc1)c1ccccc1	2	0	-3	-12	1	-5
Cc1ccc(C)c(NC(=O)c2cc(-c3ccccc3O)n[nH]2)c1	-1	1	-7	-22	2	2
O=C1CCCN1CCCNc1ncnc2c1[nH]c1ccc(Cl)cc12	12	0	-1	-88*	1	-12
O=S(=O)(Nc1cccc2cccnc12)c1ccccc1	-5	0	-7	4	2	8
COc1ccc(/C=C/c2ccc3cccc([N+](=O)[O-])c3n2)cc1O	nt	nt	nt	nt	nt	2
CCOC(=O)N1CCN(C(=O)CS(=O)(=O)Cc2nc(-c3ccccc3C)oc2C)CC1	-1	-1	0	-9	2	-5
COc1ccc(C(=O)C(C)OC(=O)CCN2C(=O)C3CC=CCC3C2=O)cc1 (stereo not given)	16	0	0	-35*	1	-9
COc1ccccc1CN1C2CCCC1CC(NC(=O)/C=C/c1ccccc1)C2 (stereo not given)	32*	0	3	-12	0	-10
CCOC(=O)c1ccc(NC(=O)c2cc(=O)c3cc(C)c(C)cc3o2)cc1	nt	nt	nt	nt	nt	5
Cc1ccc(S(=O)(=O)NCCC(=O)N2CCN(c3cccc(Cl)c3)CC2)cc1C	1	0	3	-30*	6	2
CCOC(=O)c1cnc2c(-c3ccccc3)cnn2c1N	-8	0	-2	-27	2	-19
Cc1ccc(C(=O)O)cc1-c1ccc(/C=C2\SC(=O)N(CC(=O)Nc3ccccc3)C2=O)o1	1	2	-12	-14	3	-4
Nc1nc2ccccc2n1CCOc1ccccc1Cl	1	1	-6	-36*	20	2
N#C/C(=C\c1cccc(NC(=O)c2ccccc2Cl)c1)C(=O)NCCc1ccccc1	35*	1	-5	-19	4	-2
COc1ccccc1C1CCN(Cc2ccccc2)CC1	-2	0	-22	-46*	-1	-4
